Source: PubChem (National Center for Advancing Translational Sciences (NCATS))
Only some compounds are listed: those with a hit (about 5.4% of all), similar ones and a draw of the others.
Marburg entry inh – inhibitors of Marburg virus binding or cell entry; Marburg virus pseudotyped entry inhibition, cell reporter; Potency, µM (highest dose often 37.8 µM), actives largely listed as inhibitors; hit rate 1.8% among 300,000; calls by dose curve; tested in HEK293 cells
LASV entry inh – inhibitors of Lassa virus binding or cell entry | Lassa virus pseudotype entry inhibition, cell reporter | AID 540256 | Potency, µM (doses to about 37.9 µM), actives largely listed as inhibitors | hit rate 1.2% among 300,000; calls by dose curve; tested in HEK293 cells; also: nearly all actives have a fitted effect of over 50% in size
Vaccinia Venus – inhibitors of vaccinia virus (Venus reporter) | hit rate 0.46% among 330,000 | AID 720580 | Potency, µM (highest dose often 36.5 µM), hits mostly inhibitors | Vaccinia virus Venus reporter expression, fluorescence; calls by dose curve; tested in A549 cells; also: nearly all actives have a fitted effect of over 30% in size
FMDV inh – antivirals against foot and mouth disease virus. Potency, µM (top dose mostly 57.9 µM), usual class: inhibitors. hit rate 1.2% among 410,000. AID 1159524. FMDV antiviral cell-based qHTS; calls by dose curve; tested in HEK293T cells; also: read-out not given here; nearly all actives have a fitted effect of over 45% in size
Sm TGR inh – S. mansoni TGR enzyme inhibition; Q962Y6; purified TGR, DTNB reduction, TNB absorbance 405 nm; Potency, µM (series often up to 114 µM), usual class: inhibitors; hit rate 3% among 360,000; active = well fitted inhibition curve with a large enough effect; inconclusive = small, poorly fitted or top-dose-only effect; inactive = no such curve, though single readings can be large or run the other way; also: nearly all actives have a fitted effect of over 60% in size
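First, TGR (20 nM dispensed) and NADPH were mixed with compound. Second, a 15 min room-temperature incubation followed. Third, further NADPH and then DTNB were added to start the reaction. Finally, TNB absorbance was monitored kinetically.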
VACV mCherry inh – inhibitors of vaccinia virus infection (mCherry reporter signal); Vaccinia virus mCherry reporter infection, fluorescence; Potency, µM (titrated, usually from 36.5 µM), hits mostly inhibitors; hit rate 0.63% among 310,000; AID 720579; calls by dose curve; tested in A549 cells; also: nearly all actives have a fitted effect of over 35% in size
Hits are given with their value; . = inactive; ? = inconclusive; / = not tested or not shown; [ ] = remark or other dose.

SMILES	Marburg entry inh	LASV entry inh	Vaccinia Venus	FMDV inh	Sm TGR inh	VACV mCherry inh
O=C1CC(Cc2ccccc2)C(=O)N1Cc1ccco1 (stereo unspecified)	.	.	.	.	15.8µM	.
CCCC(=O)N1CCc2cc(OC)c(OC)cc2C1COc1ccc2c(C)cc(=O)oc2c1 (stereo unspecified)	.	.	.	.	.	.
N#Cc1ccc2c(c1)C[C@]1(CCCCN3C(=O)c4ccccc4C3=O)OC3=C(C(=O)OC4(CCCCC4)C3)C2O1	/	/	/	/	.[22.9 µM]	/
CSc1nn(Cc2ccccc2C)c(NC(C)=O)c1S(=O)(=O)c1ccc(C)cc1	/	.	.	.	.	.
O=c1ccc2cc3c4c(c2o1)CCCN4CCC3	.	?	.	.	50.1µM	.
COc1ccc(/C=C/C(=O)NCC2Cc3cc(Cl)cc(-c4ncccn4)c3O2)cc1 (stereo unspecified)	/	/	.	.	/	.
COC(=O)c1ccc(N=c2sc(C(=O)OC)cc(=O)n2C)cc1	/	/	.	32µM	.	.
Cc1c(C(=O)N(Cc2cccc(F)c2)C2CCS(=O)(=O)C2)oc2cc(Br)ccc12 (stereo unspecified)	?	?	.	.	.	.
COc1ccc(C(=O)CC(=O)c2ccc(C(C)(C)C)cc2)cc1	/	/	.	.	/	.
O=C(N/N=C/c1ccccc1)c1ccco1	?	?	.	.	.	.
Cc1ccc(CNS(=O)(=O)c2c(C)[nH]c(C)c2C(=O)N2CCCCC2)o1	.	.	.	.	44.7µM	.
CCc1cc(=O)[nH]c(SCc2nc(-c3ccccc3)no2)n1	/	.	.	.	.	.
Cc1ccc(NC(=O)/C(Cl)=C\c2ccccc2)cc1	7.94µM	4.47µM	.	.	.	.
Cc1ccc(C(CCN(Cc2ccccc2)C(=O)c2ccco2)c2ccco2)cc1 (stereo unspecified)	.	.	.	.	20µM	.
O=C(NCc1ccco1)c1c2c(nc3ccccc13)CCC2	.	.	.	.	40µM	.
CCOc1c(Br)cc(C(N)=O)cc1OCc1ccccc1	?	11.6µM	.	.	.	.
CC1=C(C(=O)Nc2ccccc2)C(c2ccccn2)n2ncnc2N1 (stereo unspecified)	.	.	.	.	.	.
Cc1ccc(NC(=O)c2c(Nc3ccccc3C)sc(C(=O)c3ccccc3)c2N)cc1	/	?	.	?	.	?
Cc1ccc2ccc(C(Nc3ccccc3)c3ccccc3)c(O)c2n1 (stereo unspecified)	/	/	?	.	/	?
Cc1ccc(C)c(NC(=O)CSc2cn(CC(=O)N3CCCCC3)c3ccccc23)c1	/	.	.	.	.	.
Fc1ccc(N2CCN(C(c3cccs3)c3nnnn3CCc3ccccc3)CC2)cc1 (stereo unspecified)	13µM	11µM	.	.	.	.
O=C(O)CCc1ccc(-c2cccs2)n1NC(=O)c1ccc(Cl)cc1	.	?	.	/	50µM	.
NC1=NC(=O)C2N=CN(COCCO)C2=N1 (stereo unspecified)	.	/	/	/	/	/
O=C(NC(=S)NC1CCCCC1)c1ccccc1	.	?	.	.	1µM	.
COc1ccc2c(c1)C1=NN(/C(C)=C/C(C)=O)C(c3ccc(F)cc3)C1CC2 (stereo unspecified)	.	.	.	.	?	.
SMILES	Marburg entry inh	LASV entry inh	Vaccinia Venus	FMDV inh	Sm TGR inh	VACV mCherry inh
Oc1cc2c(cc1C(c1ccc(Br)cc1)N1CCCC1)OCO2 (stereo unspecified)	.	.	.	?	0.708µM	?
O=C(NN=C1CCCC1)c1[nH]c2ccc(Br)cc2c1-c1ccccc1	8.9µM	?	?	.	.	11µM
Cc1cc2c(s1)c(C#N)c(C(=O)NCc1ccccc1F)n2C	/	/	/	/	.	/
O=C(Cn1nc(-c2ccco2)ccc1=O)Nc1ccc(Cl)c(Cl)c1	.	.	.	.	7.1µM	.
Cc1c(C(=O)NCCc2ccc(Cl)cc2)cccc1-n1cnc2cccnc21	/	.	.	?	.	.
COC(=O)c1cc2sc(C)cc2n1CC(=O)Nc1ccc(C)cc1Cl	.	/	.	.	.	.
N#CC1=C(N)Oc2cc(O)c(Cl)cc2C1c1ccccc1F (stereo unspecified)	/	/	.	.	45µM	.
O=C(c1ccco1)N(Cc1ccc(Cl)cc1)Cc1ccco1	/	/	/	.	.	/
CC(=O)NNc1nc(-c2ccc(NC(C)=O)cc2)cs1	.	.	/	.	40µM	/
